PAFAH1B3 FP inh: PAFAH1B3 enzyme inhibitors, primary screen, biochemical, fluorescence polarization, human | Platelet-activating factor acetylhydrolase IB subunit alpha1 (Homo sapiens), Q15102 | recombinant PAFAH1B3, FP-rhodamine probe | inhibition, % at 3.39 µM | 340,000 compounds, 0.28% hits;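 active means inhibition above the screen-wide average of all tested compounds plus 3 SD, cut at about 25% in these data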;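 further: 0% = enzyme with DMSO only and 100% = wells lacking PAFAH1B3 protein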
Target sequence (Q15102 whole entry, looked up): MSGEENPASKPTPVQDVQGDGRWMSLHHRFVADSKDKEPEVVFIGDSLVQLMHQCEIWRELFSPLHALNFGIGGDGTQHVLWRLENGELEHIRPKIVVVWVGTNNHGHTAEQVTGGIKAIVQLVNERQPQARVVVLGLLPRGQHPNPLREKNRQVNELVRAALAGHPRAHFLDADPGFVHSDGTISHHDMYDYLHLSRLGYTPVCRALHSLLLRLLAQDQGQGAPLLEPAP
PAFAH1B2 inh: PAFAH1B2 enzyme inhibitors, primary screen, biochemical, fluorescence polarization, human. Platelet-activating factor acetylhydrolase IB subunit alpha2 (Homo sapiens), P68402. recombinant PAFAH1B2, FP-rhodamine activity probe. inhibition, % at 3.39 µM. 340,000 compounds, 1.2% hits;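 active means inhibition above the mean of all tested compounds plus 3 SD, cut at about 24% in these data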;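 further: 0% = enzyme with DMSO and 100% = wells lacking PAFAH1B2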
Target sequence (P68402 whole entry, looked up): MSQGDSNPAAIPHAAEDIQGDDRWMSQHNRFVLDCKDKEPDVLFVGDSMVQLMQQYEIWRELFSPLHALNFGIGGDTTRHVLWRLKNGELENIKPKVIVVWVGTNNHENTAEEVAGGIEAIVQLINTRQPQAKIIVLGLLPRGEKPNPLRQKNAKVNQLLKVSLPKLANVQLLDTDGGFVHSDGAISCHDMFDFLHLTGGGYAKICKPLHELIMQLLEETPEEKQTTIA
Fam108B counter: mouse Fam108B serine hydrolase inhibitors, primary screen, counter-screen for RBBP9 inhibitor project, biochemical, fluorescence polarization; recombinant Fam108B, FP-Rh probe fluorescence polarization; AID 1947, 2009; 300,000 compounds, 0.33% hits; inhibition, % at 9.51 µM;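 active means inhibition above the screen mean inhibition plus 3 SD, computed separately per campaign, cut at about 18% in these data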;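 further: inhibitors lower polarization as less probe binds the enzyme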
pPAFAH inh: pPAFAH enzyme inhibitors, primary screen, biochemical, fluorescence polarization, human; Platelet-activating factor acetylhydrolase (Homo sapiens), Q13093; recombinant pPAFAH, FP-rhodamine probe fluorescence polarization; inhibition, % at 3.39 µM; 330,000 compounds, 1.5% hits;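 active means inhibition above the mean inhibition across the screen plus 3 SD, cut at about 25% in these data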;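 further: inhibitors block binding of the rhodamine activity-based probe so polarization drops; 0% = enzyme with DMSO and 100% = wells lacking pPAFAH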
PME-1 primary: PME-1 inhibitors via competitive probe labeling, primary screen, biochemical, fluorescence polarization, FP-Rh probe, HTS; inhibition, % at 5.9 µM; Protein phosphatase methylesterase 1 (Homo sapiens), Q9Y570; AID 2130, 2009; 320,000 compounds, 0.53% hits; recombinant PME-1;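 active means inhibition above the campaign mean of all compounds plus 3 SD, cut at about 26% in these data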;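 further: competitive labeling of PME-1 active site by serine hydrolase directed probe; 0% = PME-1 with DMSO and 100% = wells lacking PME-1 enzyme; inhibitors block probe labeling so polarization falls and inhibition rises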
PAFAH2 inh: PAFAH2 enzyme inhibitors, primary screen, biochemical, fluorescence polarization, human. recombinant PAFAH2, FP-rhodamine activity probe. inhibition, % at 3.39 µM. 340,000 compounds, 0.99% hits;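 active means inhibition above the mean over all tested compounds plus 3 SD, cut at about 30% in these data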;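 further: inhibitors block probe labeling of enzyme so polarization drops; 0% = enzyme with DMSO and 100% = wells lacking PAFAH2 protein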
pPAFAH confirm: pPAFAH (PLA2G7) enzyme inhibitors, confirmation, biochemical, fluorescence polarization, human | inhibition, % at 3.39 µM | 2,300 compounds, 72% hits | AID 463230, 2010 | shares compounds with pPAFAH inh | recombinant pPAFAH, FP-Rh probe fluorescence polarization;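 active means mean inhibition of the triplicate above the hit cutoff set for the earlier primary screen, cut at about 25% in these data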;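 further: 0% = enzyme with DMSO and 100% = wells lacking pPAFAH enzyme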
Numbers without * were called inactive. Hits are enriched below; roughly 2.9% of the tested compounds scored in any of these assays.

`CC(=O)NCCc1nc2cc(NC(=O)c3ccc(F)cc3)ccc2n1C` gave PAFAH1B3 FP inh 6, PAFAH1B2 inh 4 and PAFAH2 inh -8.
For Cc1ccc(S(=O)(=O)NNC(=O)CCC(=O)Nc2ccc(C)cc2C)cc1 the results were PAFAH1B3 FP inh 1, PAFAH1B2 inh 0, Fam108B counter -1, pPAFAH inh 3, PME-1 primary -6 and PAFAH2 inh -9.
Cc1ccc(C)c(NC(=S)N2C3CCCC2CC(NC(=O)C2CC2)C3)c1 (stereo not given) was read as PAFAH1B3 FP inh 1, PAFAH1B2 inh -4, Fam108B counter 2, pPAFAH inh 4, PME-1 primary -6 and PAFAH2 inh -2.
`COc1cccc(N=Nc2ccc3cccnc3c2O)c1` gave PAFAH1B3 FP inh 18, PAFAH1B2 inh 5, Fam108B counter 8, pPAFAH inh 58*, PME-1 primary 5, PAFAH2 inh -2 and pPAFAH confirm 33*.
For COc1ccc(C=NNc2ccc(S(=O)(=O)Nc3ccccc3C(=O)O)cc2[N+](=O)[O-])c(OC)c1 the results were PAFAH1B3 FP inh 29*, PAFAH1B2 inh 34*, pPAFAH inh 63*, PAFAH2 inh 56* and pPAFAH confirm 91*.
Screening CCn1c2ccccc2c2cc(NC(C)=O)ccc21 returned PAFAH1B3 FP inh 2, PAFAH1B2 inh 2, Fam108B counter 4, pPAFAH inh 3, PME-1 primary 9 and PAFAH2 inh 11.
`COc1cccc(N=Nc2ccc(O)c3ncccc23)c1` gave PAFAH1B3 FP inh 9, PAFAH1B2 inh 6, Fam108B counter 9, pPAFAH inh 60*, PME-1 primary 13, PAFAH2 inh 5 and pPAFAH confirm 25*.
O=C(Nc1cccc(Cl)c1)Nc1nnc(-c2ccncc2)s1 was read as PAFAH1B3 FP inh -4, PAFAH1B2 inh 7, Fam108B counter 0, pPAFAH inh 42*, PME-1 primary -34, PAFAH2 inh 8 and pPAFAH confirm 35*.
Screening CN(C)c1ccc(C(=O)OCC(=O)NCCC2=CCCCC2)cc1 returned PAFAH1B3 FP inh -1, PAFAH1B2 inh 1, Fam108B counter -3, pPAFAH inh 38*, PME-1 primary 2, PAFAH2 inh 80* and pPAFAH confirm 24.
CN1CCN(CCCN2c3ccccc3Sc3ccc(C(F)(F)F)cc32)CC1 was read as PAFAH1B3 FP inh 9, PAFAH1B2 inh 3, Fam108B counter -2, pPAFAH inh 37*, PME-1 primary 3, PAFAH2 inh -1 and pPAFAH confirm 30*.
For COc1ccc(-c2coc3cc(OC(=O)N4CCOCC4)ccc3c2=O)cc1 the results were PAFAH1B3 FP inh 5, PAFAH1B2 inh -8, Fam108B counter -2, pPAFAH inh 51*, PME-1 primary 6, PAFAH2 inh 7 and pPAFAH confirm 43*.
`O=C(O)c1cc(O)c2c(c1)C(=O)c1cc(O)cc(O)c1C2=O` gave PAFAH1B3 FP inh 17, PAFAH1B2 inh 16, Fam108B counter 6, pPAFAH inh 35*, PME-1 primary -9, PAFAH2 inh 13 and pPAFAH confirm 24.
Screening CC(=O)N1Cc2ccccc2CC1C(=O)NCc1ccccc1F (stereo not given) returned PAFAH1B3 FP inh 3, PAFAH1B2 inh -4, Fam108B counter 4, pPAFAH inh 4, PME-1 primary -3 and PAFAH2 inh -1.
`COCCN=c1scc(-c2ccco2)n1/N=C/c1ccc(O)c(O)c1O` gave PAFAH1B3 FP inh 8, PAFAH1B2 inh -8, Fam108B counter -2, pPAFAH inh 64*, PME-1 primary 2, PAFAH2 inh 25 and pPAFAH confirm 67*.
For CCOc1ccc(-n2ccnc(SCC(=O)Nc3ccc(CC)cc3)c2=O)cc1 the results were PAFAH1B3 FP inh -2, PAFAH1B2 inh 1, Fam108B counter -2, pPAFAH inh 3, PME-1 primary -1 and PAFAH2 inh 1.
`Cc1cc(C)cc(N(C(=O)c2csnn2)C(C(=O)NC(C)(C)C)c2ccccn2)c1` (stereo not given) gave PAFAH1B3 FP inh 8, PAFAH1B2 inh -2, Fam108B counter 0, pPAFAH inh 5, PME-1 primary -5 and PAFAH2 inh 4.
Screening COc1ccc(C2=Nc3cccc4cccc(c34)N2)cc1 returned PAFAH1B3 FP inh 16, PAFAH1B2 inh 14, Fam108B counter 13, pPAFAH inh -1, PME-1 primary 4 and PAFAH2 inh 2.
For Cc1cc(C)nc(N/N=C/C2=C(N3CCOCC3)C(=C/c3ccccc3)/CC2)n1 the results were PAFAH1B3 FP inh 4, PAFAH1B2 inh 2, Fam108B counter 0, pPAFAH inh 65*, PME-1 primary 5, PAFAH2 inh 3 and pPAFAH confirm 82*.
`COc1ccc(C(=O)OCC(=O)c2ccc3[nH]c(=O)[nH]c3c2)c(OC)c1OC` gave PAFAH1B3 FP inh 12, PAFAH1B2 inh -4, pPAFAH inh 3 and PAFAH2 inh 3.
O=S(=O)(Nc1ccc(-c2cn3ccccc3n2)cc1)c1ccccc1 was read as PAFAH1B3 FP inh 5, PAFAH1B2 inh -4, Fam108B counter -2, pPAFAH inh 18, PME-1 primary -4 and PAFAH2 inh 1.
`Cc1ccc(NC(=O)C(C)OC(=O)CCC2CCCCC2)cc1` (stereo not given) gave PAFAH1B3 FP inh 6, PAFAH1B2 inh 7, Fam108B counter -2, pPAFAH inh 43*, PME-1 primary -2, PAFAH2 inh 3 and pPAFAH confirm 8.
Screening Cc1cccc(C)c1OCC(=O)Nc1oc(-c2ccccc2)c(-c2ccccc2)c1C#N returned PAFAH1B3 FP inh 3, PAFAH1B2 inh -2, Fam108B counter -14, pPAFAH inh -5, PME-1 primary -7 and PAFAH2 inh -20.
Screening Oc1ccc(C2C[C@H]3CC[C@@H]2C3)cc1O (stereo not given in full) returned PAFAH1B3 FP inh 14, PAFAH1B2 inh 75*, Fam108B counter 5, pPAFAH inh 52*, PME-1 primary 10, PAFAH2 inh 7 and pPAFAH confirm 32*.
